Assay results taken from ChEMBL document CHEMBL3433997, “St. Jude Leishmania screening dataset” (2016).

Tests used:
Type in all cases: functional
[1] = target: Solute carrier family 2, facilitated glucose transporter member 1 (Homo sapiens) (UniProt P11166); assay: ST_JUDE_LEISH: Cytotoxicity at 2uM final concentration against transgenic Leishmania Mexicana promastigotes LmGLUT1 that are glucose transport deficient and complemented with the human glucose transporter GLUT1. Activity is measured by DNA content using SYBR green in vitro
Chain of Solute carrier family 2, facilitated glucose transporter member 1 (Homo sapiens) (P11166 whole entry): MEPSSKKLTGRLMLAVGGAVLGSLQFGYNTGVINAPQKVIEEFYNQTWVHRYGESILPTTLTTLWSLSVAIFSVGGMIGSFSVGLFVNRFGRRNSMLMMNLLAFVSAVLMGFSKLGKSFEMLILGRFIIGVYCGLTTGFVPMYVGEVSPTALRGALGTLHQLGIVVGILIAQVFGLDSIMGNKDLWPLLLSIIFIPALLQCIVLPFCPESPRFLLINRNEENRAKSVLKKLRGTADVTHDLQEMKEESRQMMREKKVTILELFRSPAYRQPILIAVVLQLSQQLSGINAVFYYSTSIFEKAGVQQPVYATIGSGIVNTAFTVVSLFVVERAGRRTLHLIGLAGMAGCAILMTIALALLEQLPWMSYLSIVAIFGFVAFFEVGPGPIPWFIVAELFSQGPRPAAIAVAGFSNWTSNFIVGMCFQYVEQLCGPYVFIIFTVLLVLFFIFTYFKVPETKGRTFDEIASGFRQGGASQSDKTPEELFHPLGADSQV

[2] = target: Hexose transporter 1 (Plasmodium falciparum) (UniProt O97467); assay: ST_JUDE_LEISH: Cytotoxicity at 2uM final concentration against transgenic Leishmania Mexicana promastigotes LmPfHT that are glucose transport deficient and complemented with the Plasmodium falciparum hexose transporter. Activity is measured by DNA content using SYBR green in vitro
[3] = target: Glucose transporter (Leishmania mexicana) (UniProt O61059); assay: ST_JUDE_LEISH: Cytotoxicity at 2uM final concentration against transgenic Leishmania Mexicana promastigotes LmGT2 that are glucose transport deficient and complemented with the L. Mexicana glucose transporter 2. Activity is measured by DNA content using SYBR green in vitro

SMILES	inhibition [1] [%]	inhibition [2] [%]	inhibition [3] [%]
CN(C)CCNC(=O)c1ccc2c(c1)ncn2-c1cc(OCc2ccccc2C(F)(F)F)c(C(N)=O)s1.CN(C)CCNC(=O)c1ccc2ncn(-c3cc(OCc4ccccc4C(F)(F)F)c(C(N)=O)s3)c2c1	2.32	1.7	1.86
O=C(Nc1ccc(-c2cccc(-c3nc4cc(F)ccc4[nH]3)c2)cc1)c1ccncc1	13.9	14.2	12.9
O=C(NCCc1ccc(Cl)c(Cl)c1)c1ccc(CNC(=O)c2ccc(O)c(-c3ccc(Cl)c(Cl)c3)c2)cc1	0.99	1.15	1.06
O=C(Nc1ccc(Br)cc1)N(CCN1CCOCC1)CC(O)COCc1ccc(F)cc1 (stereo not given)	1.97	1	-8.93
O=S(=O)(NCCN1CCCC1)c1ccc(-c2cccc(CNC3Cc4ccccc4C3)c2)s1	13.9	13.6	5.84
O=C(Nc1ccc(Cn2ncc(N3CCCNCC3)c(Cl)c2=O)cc1)Nc1ccc(F)cc1[N+](=O)[O-]	10.2	11.4	5.42
N#Cc1ccc2c(c1)CCN(CCC1CCC(NC(=O)c3ccc(-c4ccccc4)s3)CC1)CC2 (stereo not given)	4.75	3.75	2.43
Cc1nc(C)c(-c2ccc(C(F)(F)F)cc2)c(O)c1Br	2.72	1.79	0.77
Cc1ccccc1Nc1nc(NCCc2ccccc2)nc2ccccc12	49.2	37.4	18.3
CCn1c(Sc2ccc(C#N)c([N+](=O)[O-])c2)nnc1-c1ccc(Cl)cc1	3.57	3.08	1.39
COc1ccc(Cn2ncc3c4c(N)nc(N)nc4ccc32)cc1OC	86.6	82.8	73
Cc1cc(NCCC(=O)NCCOc2ccccc2)nc(NCCOc2ccccc2)n1	3.09	-0.07	0.08
COc1ccc(-c2cc(C(=O)N[C@@H](CC3CCCCC3)C(=O)NCCN3CCCCC3)ccc2O)cc1	-0.43	-0.56	-0.35
N#Cc1ccc(NC(=O)Nc2ccc(OC(F)(F)F)cc2)cc1	2.17	1.59	-0.05
Clc1nc(Cl)c2c(ccn2Cc2ccccc2)n1	1.47	0.9	2.54
CCc1ccc(S(=O)(=O)Nc2cccc(CCN3CCC(N4CCCCC4)CC3)c2)cc1	1.95	1.48	-0.34
COc1ccc(Nc2nccc(NCCNC(=O)c3cc4ccccc4s3)n2)cc1	5.11	3.59	-0.64
CCCNCc1ccc(-c2ccc(CN(CCOC)C(=O)Cc3cccnc3)cc2)nc1	0.25	1.34	3.67
COc1ccc(Nc2nccc(N3CCC(NC(=O)Nc4cc(C)ccc4C)C3)n2)cc1 (stereo not given)	10.3	7.52	9.76
COc1cc(Nc2nc(N)c3cc(OC)c(OC)cc3n2)cc(OC)c1	6.58	5.6	3.12
CC(C)(C)n1nnnc1C(c1cccnc1)N(Cc1ccccc1)Cc1ccc(Cl)cc1 (stereo not given)	2.8	10.2	2.8
c1cc2[nH]c(CCCCCc3nc4cc(C5=N[C@@H]6CCCC[C@@H]6N5)ccc4[nH]3)nc2cc1C1=N[C@@H]2CCCC[C@@H]2N1	3.32	2.96	1.81
Cc1cccc2nc(-c3ccc(-c4cccc(CNC5CCN(C)CC5)c4)s3)[nH]c12	-2.43	2.74	-0.61
COc1ccc2c(=O)c(-c3ccc(OC(F)(F)F)cc3)c(C)[nH]c2c1	-0.72	1.76	1.81

SMILES	inhibition [1] [%]	inhibition [2] [%]	inhibition [3] [%]
NC1CCCN(Cc2cccc(-c3ccc(-c4nc5ccccc5[nH]4)cc3)c2)C1 (stereo not given)	7.18	5.94	8.63
COc1cc(C(C)C)ccc1N1CCN(CCCCNC(=O)c2ccc(NC(=O)c3ccc(Cl)cc3)cc2)CC1	4.1	1.59	2.26
Cc1ccc(C2CCN(CCCCNC(=O)c3ccc(-c4ccc(C#N)cc4)cc3)CC2)c(O)c1	7.24	7.29	7.94
CN(C)c1ccc(CN2CCC(NC(=O)c3ccc(-c4ccc(N(C)C)cc4)s3)CC2)cc1	1.4	-0.22	-0.4
C=C[C@]1(C)C[C@@H](OC(=O)CSC2CN3CCC2C3)[C@@]2(C)C3C(=O)CC[C@@]3(CC[C@H]2C)[C@@H](C)[C@@H]1O (stereo not given in full)	72.8	73.2	59
c1ccc2sc(-c3csc(Nc4ccncc4)n3)nc2c1	-1.14	1.09	6.37
CCOC(=O)Nc1cc(-c2csc(N=C(N)N)n2)cc([N+](=O)[O-])c1	0.23	0.58	1.09
O=C(NCCCN1CCCCC1)c1ccc(Nc2nccc(Nc3ccc(Oc4ccccc4)cc3)n2)cc1	10.4	8.47	7.37
CC(C)(C)c1ccc(NC(=O)c2ccc(CN3CCCN(Cc4cccc(O)c4)CC3)cc2)cc1	0.52	0.08	2.02
Cc1nnsc1C(=O)Nc1cccc(-c2ccc(-c3nc4cc(F)ccc4[nH]3)s2)c1	1.06	0.37	-2.44
O=C(NCc1cccc(Br)c1)c1ccc(CNC2CCN(Cc3ccccc3)CC2)cc1	5.34	1.61	5.37
Nc1cccc(-c2ccc3ccnc(N)c3c2)c1	3.63	4.39	3.35
Fc1ccc(Nc2ccnc3cc(-c4ccc(CNCCN5CCOCC5)o4)ccc23)c(Cl)c1	2.04	2.02	2.34
CCC[C@@H]([C@@H](CC(C)C)C(=O)N[C@@H](CCCCNC(=O)c1ccccn1)C(=O)Nc1nccs1)N(O)C=O	4.93	6.98	1.73
O=C(Nc1ccccc1F)N(CCCn1ccnc1)Cc1csc(-c2ccc(CNCc3ccccc3)cc2)n1	-0.67	0.06	3.14
COc1cc(C(=O)N2CCN(C(C)C)CC2)ccc1CN(C)CCCCN1CCN(c2cccc(Cl)c2Cl)CC1	1.77	1.73	0.12
COc1ccc2ncc(F)c(CCN3CCC(NCc4cc5c(cn4)OCCS5)CC3)c2c1	57.8	66.5	80.3
O=C(/C=C/c1ccc(Cl)c(Cl)c1)NC1CCC(CN2CCC(c3c[nH]c4ccncc34)CC2)CC1 (stereo not given)	0.22	0.56	0.65
O=C(NC(c1ccc(Cl)cc1)c1ccc2cccnc2c1O)c1ccccc1 (stereo not given)	0.27	-0.02	-2.91
CC1CCN(Cc2ccc(NC(=O)c3cc4ccc5cccnc5c4[nH]3)cc2)CC1	7.7	7.81	7.77
CCCCCN1CCC(NS(=O)(=O)c2cccc(C(=O)Nc3cccc(C(F)(F)F)c3)c2)C1 (stereo not given)	1.68	1.1	4.07
CC1(C)N=C(N)N=C(N)N1c1ccc2ccccc2c1	3.26	3.3	4.01
COc1cc(NC(=O)c2cc([N+](=O)[O-])ccc2NC(=O)CNC2CCCC(C)C2C)cc(OC)c1 (stereo not given)	12	4.27	3.41
CCN(CCCN1CCCCC1)c1cc(C)nc(Nc2ccc(C)cc2C)n1	1.88	1.53	2.76

SMILES	inhibition [1] [%]	inhibition [2] [%]	inhibition [3] [%]
O=C(/C=C/c1ccccc1F)NC1CCC(CCN2CCc3ccc(-c4cccnc4)cc3CC2)CC1 (stereo not given)	15.8	15.8	20.1
Cc1cc(Nc2ccccc2)nc(Nc2ccccc2C)n1	5.24	4.32	0.47
N#Cc1ccc(NC(=O)c2ccc(C(=O)NCCCCN3CCC(c4ccc5c(c4OCCOC4CCCCO4)CCCC5)CC3)cc2)cc1 (stereo not given)	0.68	2.54	0.27
CCc1nnc2sc(-c3cccc(NC(=O)c4ccc(OC)c(Cl)c4)c3)nn12	1.05	2.45	3.88
Cc1cccn2c(=O)c3cc(C(=O)NCCN4CCOCC4)c(=N)n(CCc4ccccc4)c3nc12	-0.34	2.09	0.41
CC(C)N1CCN(C(CN2CCN(CCCOc3cccc(F)c3)CC2)c2ccc(F)cc2)CC1 (stereo not given)	-2.25	-0.57	-1.78
O=C(Nc1ccc(F)c(F)c1)c1ccc(CN2CCCN(Cc3cccc(O)c3)CC2)cc1	3.12	2.77	3.84
CN1CCN(CC(=O)Nc2cccc(-c3cccc(-c4nc5cc(C(F)(F)F)ccc5[nH]4)c3)c2)CC1	3.23	2.92	3.87
COc1ccc(CNCc2cccc(-c3cccc(-c4nc5cc(F)ccc5[nH]4)c3)c2)cc1	2.28	0.55	-0.04
CCc1ccc(CN2CCC(NC(=O)c3ccc(-c4ccc(N(C)C)cc4)s3)CC2)cc1	2.04	1.82	6.05
O=c1cc(NCCCNC(c2ccccc2)c2ccc(Cl)c(Cl)c2)[nH]c2ccccc12 (stereo not given)	-1.95	-1.47	-1.3
O=C(c1ccc([N+](=O)[O-])o1)N1CCC(c2cn(Cc3cccc(F)c3)c3ccccc23)CC1	50.1	50.9	10.2
CN(Cc1ccc(C#N)cc1)C1CCN(c2cc(NC(=O)c3ccc(F)cc3)ccn2)CC1	1.28	2.79	-1.93
CN(C)CCNCc1ccc(-c2ccc3c(Nc4ccc(F)cc4Cl)ccnc3c2)o1	4.19	6.24	-0.47
CN1CCN(CCc2ccc3nc(-c4csc(Cc5cc(Cl)ccc5OCc5ccccc5)n4)[nH]c3c2)CC1	0.84	2.08	-1.4
O=S(=O)(NC1CCCCN(Cc2ccccc2O)C1)c1ccc(C(F)(F)F)cc1 (stereo not given)	1.87	4.93	0.86
O=C(/C=C/c1ccc2ccccc2c1)NCC1(c2ccc(-c3ccccc3)cc2)CCOCC1	2.52	2.55	3.08
O=C(C1COc2ccccc2O1)N(CCCn1ccnc1)Cc1csc(-c2ccc(CNCc3ccccc3)cc2)n1 (stereo not given)	3.99	4.14	2.05
Cc1nc(N)nc(N)c1-c1ccc(Br)c(Br)c1	4.47	4.38	3.4
O=C(NC1CCCCC1)C(c1cccs1)N(CCc1ccccc1)C(=O)c1ccco1 (stereo not given)	1.57	1.89	0.46
COc1ccc(C(C(=O)NC2CCN(C[C@H](O)c3ccnc4ccc(OC)cc34)CC2)N2CCN(c3ccc(F)cc3)CC2)cc1 (stereo not given in full)	1.52	1.23	1.93
N#Cc1ccc(N(CCOc2ccc(Cl)c(Cl)c2)Cc2ccccc2C(F)(F)F)cc1C(F)(F)F	2.54	-0.11	0.26
